# PubChem BioAssay
# Records with an inconclusive call do not appear. Active and inactive are the calls of the source.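 Rule for the calls, unless noted: active = thallium flux through the channel raised or lowered by more than 3 SD from vehicle-only wells, actives on both sides; inactive = the rest.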
# Tests used:
# F380Y/beta1 = test: modulators of BK channel variants, profiling panel, selectivity assay, cell-based, U2OS BacMam, thallium flux, beta subunits (AID 1259406); details: at 30 µM;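 note: initial slope of Thallos dye fluorescence rise after thallium is added; log ratio against the mean of 0.3% DMSO vehicle wells on the same plate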
# F380Y/beta4 = test: as above; details: at 30 µM
# R275C/beta4 = test: as above; details: at 30 µM
# R275C/Slo1WT/beta2 = test: as above; details: at 30 µM
# [1] = circadian clock period modulators, cell-based, LOPAC library, luminescence reporter (AID 2774; call rule not given here;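 note: values are relative to mean of DMSO wells on each plate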); details: circadian reporter cells, at 7 µM, actives lie on both sides
# [2] = modulation of C. elegans fzo-1 (AID 1259413; call rule not given here;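 note: fzo-1 mutant C. elegans worms in liquid wells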); details: C. elegans fzo-1 modulator screen, mean read-out; stronger effect = higher value
# [3] = polyglutamine-triggered caspase-3 activation inhibitors, cell-based (AID 1583); details: polyglutamine-induced caspase-3 activation, cell assay; stronger effect = higher value;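 tested at 10 µM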
# [4] = suppressors of polyQ aggregation in yeast, 75Q-TubU reporter (AID 1593); details: Yeast 75Q polyglutamine aggregation reporter
# [5] = inhibitors of mitochondrial cytochrome c release, biochemical, purified mitochondria (AID 1603); details: stronger effect = lower value;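 note: mouse liver mitochondria challenged with calcium chloride; signal normalized to the plate average as 100%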
# [6] = phospholipid biosynthesis inhibitors in animal cells, primary screen, cell-based, LOPAC library, screen 4 (AID 1347384; call rule not given here); details: phospholipid biosynthesis inhibition screen, at 10 µM
# [7] = system: Aerobactin synthetase IucA (Klebsiella pneumoniae); test: IucA aerobactin synthetase inhibitors, biochemical, Tocris library, absorbance (AID 1345561; call rule not given here;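 note: 100% = enzyme without compound and 0% = no enzyme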); details: purified IucA enzyme assay, absorbance (OD) read-out; stronger effect = lower value;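 tested at 8 µM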
# [8] = SU-DIPG-VI glioma cell viability, MIPE4.0 library, CellTiter-Glo luminescence, qHTS (AID 1347066; cut-off not given, nearly all actives have AC50 up to about 30 µM;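 note: cells exposed to compound for 48 hours before readout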); details: CellTiter-Glo ATP luminescence
# [9] = modifiers of HSF1 nuclear foci, imaging, Selleck Cancer Library (AID 1347162; in the data active = plate-normalised HSF1 focus index below about 0.46); details: human cells, at 10 µM; SSMD: measured here: HSF1 foci SSMD mean; cell count: measured here: cell number; plate-normalised HSF1 focus index: stronger effect = lower value
compound,measurement,setting,value
CON=C(C(=O)NC1C(=O)N2C(C(=O)O)=C(COC(C)=O)CSC12)c1csc(N)n1 (centres undefined),log fold change Tl+ flux,F380Y/beta1,-0.0319 (inactive)
same,log fold change Tl+ flux,F380Y/beta4,0.0152 (inactive)
same,log fold change Tl+ flux,R275C/beta4,-0.0222 (inactive)
same,log fold change Tl+ flux,R275C/Slo1WT/beta2,-0.0319 (inactive)
CN1CCN(CC/C=C2/c3ccccc3Sc3ccc(S(=O)(=O)N(C)C)cc32)CC1,period change,[1],0.09 h (inactive)
same,mean signal,[2],215 (inactive)
CC(CCc1ccccc1)NCC(O)c1ccc(O)c(C(N)=O)c1 (centres undefined),inhibition,[3],1.38%
same,score,[4],1.61
same,cytochrome c release ratio,[5],0.72
same,period change,[1],-0.45 h (inactive)
same,mean signal,[2],243 (inactive)
same,outcome,[6],inactive
same,log fold change Tl+ flux,F380Y/beta1,0.0226 (inactive)
same,log fold change Tl+ flux,F380Y/beta4,0.0997 (inactive)
same,log fold change Tl+ flux,R275C/beta4,0.0314 (inactive)
same,log fold change Tl+ flux,R275C/Slo1WT/beta2,-0.0367 (inactive)
CC(C)[N+]1(C)C2CCC1CC(OC(=O)C(CO)c1ccccc1)C2 (centres undefined),mean signal,[2],254 (inactive)
same,remaining activity,[7],98.6% (inactive)
same,outcome,[8],inactive
same,log fold change Tl+ flux,F380Y/beta1,0.0263 (inactive)
same,log fold change Tl+ flux,F380Y/beta4,0.0435 (inactive)
same,log fold change Tl+ flux,R275C/beta4,0.0153 (inactive)
same,log fold change Tl+ flux,R275C/Slo1WT/beta2,-0.0119 (inactive)
CC(=O)N=c1sc(S(N)(=O)=O)nn1C,inhibition,[3],0.15%
same,score,[4],0.84
same,cytochrome c release ratio,[5],0.55
same,mean signal,[2],273 (inactive)
same,log fold change Tl+ flux,F380Y/beta1,-0.0785 (inactive)
same,log fold change Tl+ flux,F380Y/beta4,0.0268 (inactive)
same,log fold change Tl+ flux,R275C/beta4,-0.0118 (inactive)
same,log fold change Tl+ flux,R275C/Slo1WT/beta2,-0.0121 (inactive)
C#C[C@]1(OC(C)=O)CC[C@H]2[C@@H]3CCC4=CC(=O)CC[C@@H]4[C@H]3CC[C@@]21C,log fold change Tl+ flux,F380Y/beta1,0.0384 (inactive)
same,log fold change Tl+ flux,F380Y/beta4,-0.176 (active)
same,log fold change Tl+ flux,R275C/beta4,-0.14 (active)
same,log fold change Tl+ flux,R275C/Slo1WT/beta2,-0.0421 (inactive)
CCC(=O)OCC(=O)[C@@]1(OC(=O)CC)[C@@H](C)C[C@H]2[C@@H]3CCC4=CC(=O)C=C[C@]4(C)[C@@]3(Cl)[C@@H](O)C[C@@]21C,log fold change Tl+ flux,F380Y/beta1,-0.203 (active)
same,log fold change Tl+ flux,F380Y/beta4,-0.237 (active)
same,log fold change Tl+ flux,R275C/beta4,0.0199 (inactive)
same,log fold change Tl+ flux,R275C/Slo1WT/beta2,-0.0376 (inactive)
OC[C@H]1O[C@@H](Oc2cc(O)cc(/C=C/c3ccc(O)cc3)c2)[C@H](O)[C@@H](O)[C@@H]1O,mean signal,[2],254 (inactive)
same,outcome,[8],inactive
same,log fold change Tl+ flux,F380Y/beta1,-0.0141 (inactive)
same,log fold change Tl+ flux,F380Y/beta4,-0.0711 (inactive)
same,log fold change Tl+ flux,R275C/beta4,0.00405 (inactive)
same,log fold change Tl+ flux,R275C/Slo1WT/beta2,0.104 (active)
COc1ccc(-c2oc3c(CC=C(C)C)c(O[C@@H]4O[C@H](CO)[C@@H](O)[C@H](O)[C@H]4O)cc(O)c3c(=O)c2O[C@@H]2O[C@@H](C)[C@H](O)[C@@H](O)[C@H]2O)cc1,mean signal,[2],233 (inactive)
same,log fold change Tl+ flux,F380Y/beta1,0.00909 (inactive)
same,log fold change Tl+ flux,F380Y/beta4,-0.0291 (inactive)
same,log fold change Tl+ flux,R275C/beta4,-0.0348 (inactive)
same,log fold change Tl+ flux,R275C/Slo1WT/beta2,0.0155 (inactive)
O=C(O[C@@H]1Cc2c(O)cc(O)cc2O[C@@H]1c1cc(O)c(O)c(O)c1)c1cc(O)c(O)c(O)c1,mean signal,[2],222 (inactive)
same,SSMD,[9],0.931
same,cell count,[9],6910
same,plate-normalised HSF1 focus index,[9],1.03 (inactive)
